The record followed here is PubChem BioAssay.

The subject of assay [1] is Aerobactin synthetase IucA (Klebsiella pneumoniae). The assay is described as follows: IucA aerobactin synthetase inhibitors, biochemical, Tocris library, absorbance (AID 1345561; call rule not given here;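 also: 100% = enzyme without compound and 0% = no enzyme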). As to conditions: purified IucA enzyme assay, absorbance (OD) read-out; stronger effect = lower value;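 tested at 8 µM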.
The nature of assay [2]: sensitizers of A549 cells to miR-34 induction, primary screen, imaging, A549 dox-inducible miR-34, nuclei and caspase counts (AID 1347080). The note with it: A549 miR-34 inducible, Hoechst nuclei count, 48 h.
Assay [3] is described as follows: viability rescue of complex I mutant cybrids, primary screen, cell-based, galactose medium, ATP luminescence (AID 1645843;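 active = z-score of at least 1.8 in each of two replicates, scored against plate mean and spread of sample wells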;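 also: positive z means more ATP and so rescue of galactose-driven cybrid death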). The note with it: complex I mutant cybrid cells, 72 h, stronger effect = higher value.
Setting [4] is: stronger effect = lower value, cell number ratio, induced over uninduced.
Setting [5] is: measured here: relative caspase fold change +Dox/-Dox.
Setting [6] is: measured here: total cells with miR-34 induction, stronger effect = lower value.
Where [7] appears, read: measured here: total cells without miR-34 induction.

Usually remaining activity stands for the signal under treatment as a percentage of the control signal.

Where “and” joins values, the source holds several entries; their conditions need not be identical. Equal values may be shown once. Calls of active or inactive are those of the source.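 The calls were made as follows, unless noted: active = compounds whose cell count with miR-34 switched on is under 0.7 times the count with it off; inactive = the rest.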

`C[N+](C)(C)CCCCCNCC12CC3CC(CC(C3)C1)C2`: the remaining activity in assay [1] was 117% (inactive). Besides, the values for the fold change in assay [2] (setting [4]) and in assay [2] (setting [5]) were 0.943 (inactive) and 0.772, respectively. Moreover, the figures for the cell count in assay [2] (setting [6]) and in assay [2] (setting [7]) were 8560 and 9080, respectively. Moreover, the z-score in assay [3] was -0.15 (inactive).
In the case of `CN1Cc2c(C(=O)OC(C)(C)C)ncn2-c2ccsc2C1=O`, in assay [1], the remaining activity is 105% (inactive). The values for the fold change in assay [2] (setting [4]) and in assay [2] (setting [5]) were 0.89 (inactive) and 1.34, respectively. The cell count in assay [2] (setting [6]) came to 7080; in assay [2] (setting [7]), 7950. In addition, the z-score in assay [3] was 0.15 (inactive).
For `CCN(CC)CC1CCN(c2ncc3ncnc(Nc4ccc(F)c(Cl)c4)c3n2)CC1`, the remaining activity in assay [1] was 124% (inactive). For the same compound, the fold change in assay [2] (setting [4]) was 0.891 (inactive); in assay [2] (setting [5]), 1.55. Besides, the values for the cell count in assay [2] (setting [6]) and in assay [2] (setting [7]) were 1440 and 1620, respectively. Also, the z-score in assay [3] was -0.675 (inactive).
As to `CCC(=O)OCN1C(=O)C=CC1=O`, the remaining activity in assay [1] is 92.2% (inactive). Besides, the fold change in assay [2] (setting [4]) is 0.956 (inactive); in assay [2] (setting [5]), 1.17. For the same compound, the values for the cell count in assay [2] (setting [6]) and in assay [2] (setting [7]) were 9240 and 9660, respectively. Besides, the z-score in assay [3] is -0.205 (inactive).
Take `O=c1[nH]c2cc(Cl)ccc2c(O)c1-c1cccc(Oc2ccccc2)c1`: the remaining activity in assay [1] was 103% (inactive). Moreover, the fold change is 0.963 (inactive) in assay [2] (setting [4]) and 0.827 in assay [2] (setting [5]). Further, the cell count in assay [2] (setting [6]) stood at 8760; in assay [2] (setting [7]) it was 9100. Besides, in assay [3], the z-score is 0.335 (inactive).
As for `CCCCN1CCC(CCC(=O)c2cc(Cl)c(N)cc2OC)CC1`, the remaining activity in assay [1] was 95.7% (inactive). The fold change in assay [2] (setting [4]) is 0.973 (inactive); in assay [2] (setting [5]), 1.12. In addition, the results for the cell count in assay [2] (setting [6]) and in assay [2] (setting [7]) were 8560 and 8800, respectively. Further, the z-score in assay [3] was -0.48 (inactive).
Turning to `CC(=O)NC1=NN(C(C)=O)C(C)(c2ccccc2)S1` (centres undefined), the remaining activity in assay [1] was 109% (inactive). Also, the fold change in assay [2] (setting [4]) is 1.17 (inactive); in assay [2] (setting [5]), 2.25. Further, the cell count in assay [2] (setting [6]) stood at 1640; in assay [2] (setting [7]), 1400. Moreover, in assay [3], the z-score is -0.275 (inactive).
Consider `CN1CCN(CCc2ccc(Cl)c(Cl)c2)CC1`, for which the remaining activity in assay [1] was 124% (inactive). Moreover, the fold change was 1.04 (inactive) in assay [2] (setting [4]) and 1.01 in assay [2] (setting [5]). Also, the cell count in assay [2] (setting [6]) came to 7800; in assay [2] (setting [7]) it was 7520. In addition, the z-score in assay [3] is -0.73 (inactive).
For `N#Cc1ccc(NCCNCC(=O)N2CCC[C@H]2C#N)nc1`, the remaining activity in assay [1] is 110% (inactive). For the same compound, the figures for the fold change in assay [2] (setting [4]) and in assay [2] (setting [5]) were 0.825 (inactive) and 2.19, respectively. For the same compound, the values for the cell count in assay [2] (setting [6]) and in assay [2] (setting [7]) were 8330 and 10100, respectively. Besides, the z-score in assay [3] was 0.41 (inactive).
On to `NC(=O)CCCCn1ccc(NC(N)=NCC(F)(F)F)n1`, for which the remaining activity in assay [1] is 98.2% (inactive). Also, the fold change is 0.945 (inactive) in assay [2] (setting [4]) and 0.965 in assay [2] (setting [5]). Moreover, the results for the cell count in assay [2] (setting [6]) and in assay [2] (setting [7]) were 8750 and 9250, respectively. For the same compound, the z-score in assay [3] is 1.19 (inactive).
Take `O=C(/C=C/c1ccccc1)NC(NC(=S)Nc1ccc(Cl)cc1)C(Cl)(Cl)Cl` (centres undefined): in assay [1], the remaining activity is 118% (inactive). In addition, the fold change is 0.939 (inactive) in assay [2] (setting [4]) and 1.5 in assay [2] (setting [5]). Moreover, the cell count in assay [2] (setting [6]) was determined as 2530; in assay [2] (setting [7]), 2700. Also, the z-score in assay [3] is -0.74 (inactive).
For the compound `OC[C@H]1NC[C@@H](O)[C@@H](O)[C@@H]1O`, the remaining activity in assay [1] is 123% (inactive). Moreover, the fold change was 0.958 (inactive) and 0.973 (inactive) in assay [2] (setting [4]); 0.787 and 0.709 in assay [2] (setting [5]). Moreover, the cell count is 4950 and 9630 in assay [2] (setting [6]); 5160 and 9890 in assay [2] (setting [7]). Besides, the z-score in assay [3] is -0.17 (inactive).
For the compound `CC(C)c1ccccc1S(=O)(=O)c1cc(N)c2ncccc2c1[N+](=O)[O-]`, the remaining activity in assay [1] is 94.3% (inactive). Moreover, the fold change is 0.871 (inactive) in assay [2] (setting [4]) and 1.36 in assay [2] (setting [5]). Moreover, the results for the cell count in assay [2] (setting [6]) and in assay [2] (setting [7]) were 6170 and 7090, respectively. In assay [3], the z-score was -0.685 (inactive).
`CC1(C)C[C@@H]1C(=O)N/C(=C\CCCCSC[C@@H](N)C(=O)O)C(=O)O`: the remaining activity in assay [1] is 102% (inactive). For the same compound, the fold change in assay [2] (setting [4]) was 0.976 (inactive); in assay [2] (setting [5]), 1.46. Besides, the cell count in assay [2] (setting [6]) was 9200; in assay [2] (setting [7]) it was 9420. The z-score in assay [3] was -0.005 (inactive).
As for `CSc1ccc([C@H]2CN3CCC[C@H]3c3ccccc32)cc1`, the remaining activity in assay [1] was 123% (inactive). Moreover, the fold change in assay [2] (setting [4]) was 0.927 (inactive); in assay [2] (setting [5]), 1.33. The results for the cell count in assay [2] (setting [6]) and in assay [2] (setting [7]) were 7680 and 8280, respectively. Besides, in assay [3], the z-score was -0.51 (inactive).
Take `CC(C)NCC(O)COc1ccccc1-n1cccc1` (centres undefined): the remaining activity in assay [1] is 99.6% (inactive). Further, the values for the fold change in assay [2] (setting [4]) and in assay [2] (setting [5]) were 0.968 (inactive) and 0.992, respectively. Moreover, the cell count stood at 8690 in assay [2] (setting [6]) and 8980 in assay [2] (setting [7]). Besides, the z-score in assay [3] was -0.43 (inactive).
`O=C(Nc1ccc([N+](=O)[O-])cc1O)Nc1ccccc1Br`: in assay [1], the remaining activity is 105% (inactive). The fold change in assay [2] (setting [4]) is 1.13 (inactive) and 1.09 (inactive); in assay [2] (setting [5]), 1.05 and 1.85. The cell count in assay [2] (setting [6]) is 5450 and 2460; in assay [2] (setting [7]), 4830 and 2250. In assay [3], the z-score is -0.58 (inactive).
`COc1cc(Br)c(S(=O)(=O)Nc2ccc(Cl)c(O[C@@H]3CCN(C)C3)c2)cc1OC`: in assay [1], the remaining activity is 112% (inactive). Moreover, the fold change in assay [2] (setting [4]) was 0.925 (inactive); in assay [2] (setting [5]), 1.74. In addition, the values for the cell count in assay [2] (setting [6]) and in assay [2] (setting [7]) were 5240 and 5660, respectively. Also, the z-score in assay [3] was -0.645 (inactive).
`C1CC[C@H]2[N]=[Pt]=[N][C@@H]2C1.O=C(O)C(=O)O`: the remaining activity in assay [1] was 86.1% (inactive). The fold change was 0.928 (inactive) in assay [2] (setting [4]) and 1.09 in assay [2] (setting [5]). Besides, the cell count in assay [2] (setting [6]) was 4040; in assay [2] (setting [7]), 4350. Further, the z-score in assay [3] is 3.04 (active).
